Active and inactive are the calls of the source. The calls were made as follows: active = hit-call score of the fitted dose curve at least 0.9, where 1 is the maximum; inactive = score below 0.9.

Read-out in one test: Monokine induced gamma interferon (MIG), CXCL9 (gene 4283)
Nature of the test: BSK_CASM3C_MIG: BioMAP Diversity Plus: CASM3C Assay for Monokine induced gamma interferon (MIG) Biomarker Activity (AID 2283048).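 Also: MIG protein level measured by ELISA.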 The note with it: primary human coronary artery smooth muscle cells; actives raise or lower the signal.
Regarding `Cc1cc(=O)[nH]c(=S)[nH]1`, the result was inactive.

For `CCCCc1ccc2c(n1)[C@@H](c1ccc(OC)cc1C[C@H](C)C(=O)O)[C@H](C(=O)O)[C@H]2c1ccc2c(c1)OCO2`, the outcome was inactive.

In the case of `FC(F)(F)C(F)(F)C(F)(F)C(F)(F)C(F)(F)C(F)(F)CCI`, the result was inactive.

On to `C=CCOC(=O)c1ccccc1C(=O)OCC=C`, for which the result was inactive.

As to `O=[N+]([O-])C(CO)(CO)CO`, the result was inactive.

For the molecule `Oc1ccc2ccccc2c1N=Nc1ccccc1`, the outcome was inactive.

Take `O=C(N[C@@H](Cc1ccccc1)[C@@H](O)C(=O)N1C[C@@H](O)[C@@H](O)C1)c1cc2cc(Cl)ccc2[nH]1`: the result was inactive.

Take `CCCCCCCCCCCCCCCC`: the result was inactive.

Take `CCCCCCCCCCC`: the result was inactive.

Read-out in another test: serum amyloid A (SAA), SAA1 (gene 6288)
Nature of the test: BSK_CASM3C_SAA: BioMAP Diversity Plus: CASM3C Assay for serum amyloid A (SAA) Biomarker Activity (AID 2283049).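 Also: SAA protein level quantified by ELISA.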 The settings on record: primary human coronary artery smooth muscle cells; actives raise or lower the signal.
`COCCOC[C@H](CC1(C(=O)NC2CCC(C(=O)O)CC2)CCCC1)C(=O)Oc1ccc2c(c1)CCC2` (some centres not stated): the result was inactive.

As a reminder, the AC50 is the concentration at which the activity in the assay is half-maximal. For the molecule `COc1cc(-c2nc(NC(=O)c3cc4cc(C)cc(C)c4n3CC(=O)O)sc2CCC2CCCCC2)c(OC)cc1Cl`, the AC50 is 8.47 µM (active).

As to `NCC1(Cc2noc(=O)[nH]2)CCCCC1`, the outcome was inactive.

Take `CCCCC(CC)COC(=O)CC(C(=O)OCC(CC)CCCC)S(=O)(=O)O` (configuration not stated): the result was inactive.

As for `CCOC(=O)CCC(=O)OCC`, the outcome was inactive.

In the case of `Nc1ccc(S(=O)(=O)c2ccc(N)cc2)cc1`, the result was inactive.

On to `CC(C)c1ccc(C(=O)N=C(N)N)cc1S(C)(=O)=O`, for which the outcome was inactive.

`CCCCCCOCCO`: the outcome was inactive.

Consider `CC(CO)OC(C)CO` (configuration not stated) (tested in a mixture with another compound), for which the outcome was inactive.

As to `COc1cc(C=O)ccc1O`, the result was inactive.

In the case of `c1cc(-c2ccncc2)ccn1`, the outcome was inactive.

On to `CCNc1cccc(C)c1`, for which the result was inactive.

Take `CN1CCN(Cc2cc(-c3ccc4[nH]c(=O)oc4c3)co2)[C@@H](c2ccc(F)cc2)C1`: the outcome was inactive.

Turning to `Cc1nc(-c2ccc3c(c2)CCN(CCC2CCC(NC(=O)/C=C/c4ccc(F)cc4)CC2)CC3)no1` (configuration not stated), the half-maximal activity concentration (AC50) is 9.3 µM (active).

Turning to `O=c1c(O)c(-c2ccc(O)c(O)c2)oc2cc(O)cc(O)c12`, the outcome was inactive.

In the case of `CN[C@H]1CC[C@@H](c2ccc(Cl)c(Cl)c2)c2ccc(S(N)(=O)=O)cc21`, the AC50 is 36 µM (active).

On to `CCCCN(CCCC)CCCC`, for which the outcome was inactive.

As to `COC(=O)c1ccc(O)cc1`, the outcome was inactive.

In the case of `CC1=C(/C=C/C(C)=C/C=C/C(C)=C/CO)C(C)(C)CCC1`, the result was inactive.

Take `CNC(=O)[C@H]1O[C@@H](n2cnc3c(NCc4cc(Cl)ccc4OCc4cc(C)no4)ncnc32)[C@H](O)[C@@H]1N`: the outcome was inactive.

As for `Cc1cc(=O)[nH]c(=S)[nH]1`, the outcome was inactive.

`CCCCc1ccc2c(n1)[C@@H](c1ccc(OC)cc1C[C@H](C)C(=O)O)[C@H](C(=O)O)[C@H]2c1ccc2c(c1)OCO2`: the result was inactive.

As for `FC(F)(F)C(F)(F)C(F)(F)C(F)(F)C(F)(F)C(F)(F)CCI`, the outcome was inactive.

For the molecule `C=CCOC(=O)c1ccccc1C(=O)OCC=C`, the result was inactive.

Regarding `O=[N+]([O-])C(CO)(CO)CO`, the outcome was inactive.

Consider `Oc1ccc2ccccc2c1N=Nc1ccccc1`, for which the result was inactive.

Turning to `O=C(N[C@@H](Cc1ccccc1)[C@@H](O)C(=O)N1C[C@@H](O)[C@@H](O)C1)c1cc2cc(Cl)ccc2[nH]1`, the outcome was inactive.

With `CCCCCCCCCCCCCCCC`, the result was inactive.

As for `CCCCCCCCCCC`, the result was inactive.

Read-out in another test: not listed separately
The test can be described thus: BSK_CASM3C_SRB: Viability Assessment in the BioMAP Diversity Plus: CASM3C Assay (AID 2283050).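 Also: total protein by SRB staining as cytotoxicity measure in parallel cultures; cells exposed to compound for 24 h.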 The note with it: primary human coronary artery smooth muscle cells.
As for `COCCOC[C@H](CC1(C(=O)NC2CCC(C(=O)O)CC2)CCCC1)C(=O)Oc1ccc2c(c1)CCC2` (some centres not stated), the outcome was inactive.

`COc1cc(-c2nc(NC(=O)c3cc4cc(C)cc(C)c4n3CC(=O)O)sc2CCC2CCCCC2)c(OC)cc1Cl`: the AC50 was 7.05 µM (active).

Consider `NCC1(Cc2noc(=O)[nH]2)CCCCC1`, for which the outcome was inactive.

With `CCCCC(CC)COC(=O)CC(C(=O)OCC(CC)CCCC)S(=O)(=O)O` (configuration not stated), the result was inactive.

`CCOC(=O)CCC(=O)OCC`: the outcome was inactive.

With `Nc1ccc(S(=O)(=O)c2ccc(N)cc2)cc1`, the result was inactive.

Turning to `CC(C)c1ccc(C(=O)N=C(N)N)cc1S(C)(=O)=O`, the result was inactive.

As for `CCCCCCOCCO`, the outcome was inactive.

In the case of `CC(CO)OC(C)CO` (configuration not stated) (tested in a mixture with another compound), the result was inactive.

On to `COc1cc(C=O)ccc1O`, for which the outcome was inactive.

Regarding `c1cc(-c2ccncc2)ccn1`, the result was inactive.

`CCNc1cccc(C)c1`: the outcome was inactive.

`CN1CCN(Cc2cc(-c3ccc4[nH]c(=O)oc4c3)co2)[C@@H](c2ccc(F)cc2)C1`: the result was inactive.

As for `Cc1nc(-c2ccc3c(c2)CCN(CCC2CCC(NC(=O)/C=C/c4ccc(F)cc4)CC2)CC3)no1` (configuration not stated), the AC50 was 9.3 µM (active).

Turning to `O=c1c(O)c(-c2ccc(O)c(O)c2)oc2cc(O)cc(O)c12`, the AC50 was 14.2 µM (active).

Regarding `CN[C@H]1CC[C@@H](c2ccc(Cl)c(Cl)c2)c2ccc(S(N)(=O)=O)cc21`, the AC50 is 31.3 µM (active).

With `CCCCN(CCCC)CCCC`, the outcome was inactive.

On to `COC(=O)c1ccc(O)cc1`, for which the outcome was inactive.

`CC1=C(/C=C/C(C)=C/C=C/C(C)=C/CO)C(C)(C)CCC1`: the result was inactive.

Consider `CNC(=O)[C@H]1O[C@@H](n2cnc3c(NCc4cc(Cl)ccc4OCc4cc(C)no4)ncnc32)[C@H](O)[C@@H]1N`, for which the result was inactive.

As for `Cc1cc(=O)[nH]c(=S)[nH]1`, the outcome was inactive.

`CCCCc1ccc2c(n1)[C@@H](c1ccc(OC)cc1C[C@H](C)C(=O)O)[C@H](C(=O)O)[C@H]2c1ccc2c(c1)OCO2`: the outcome was inactive.

Turning to `FC(F)(F)C(F)(F)C(F)(F)C(F)(F)C(F)(F)C(F)(F)CCI`, the outcome was inactive.

As to `C=CCOC(=O)c1ccccc1C(=O)OCC=C`, the outcome was inactive.

Regarding `O=[N+]([O-])C(CO)(CO)CO`, the outcome was inactive.

In the case of `Oc1ccc2ccccc2c1N=Nc1ccccc1`, the result was inactive.

With `O=C(N[C@@H](Cc1ccccc1)[C@@H](O)C(=O)N1C[C@@H](O)[C@@H](O)C1)c1cc2cc(Cl)ccc2[nH]1`, the result was inactive.

In the case of `CCCCCCCCCCCCCCCC`, the result was inactive.

In the case of `CCCCCCCCCCC`, the result was inactive.

The record behind these values is PubChem BioAssay (EPA / NIEHS).
